# Screen size: about 340,000 compounds; about 420 (0.12%) were called active. Not shown: some 10% with an inconclusive outcome. What follows is part of a selection rich in actives, with near analogues and random picks from the rest. Entries that show only a call come without a potency. Unmarked numbers belong to inactive results. Calls come from the whole dose curve; as a rule, active = well fitted activation curve with a large enough effect; inconclusive = small, poorly fitted or top-dose-only effect, or another doubt; inactive = no such curve, though single readings can be large or run the other way; cell line not stated here.
# Assay: qHTS for Agonist of gsp, the Etiologic Mutation Responsible for Fibrous Dysplasia/McCune-Albright Syndrome: qHTS; note: nearly all actives have a fitted effect of over 60% in size;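 for activation (cAMP increase): phosphodiesterase inhibitor Ro 20-1724 added with compounds to block cAMP breakdown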
# Details: gsp mutant cells, cAMP HTRF, 30 min; series mostly up to 76.9 µM
# Text: McCune-Albright syndrome (MAS) is a rare disease caused by somatic mutations in Gsgsp), a widely expressed protein central in signal transduction from G-coupled protein receptors (GPCRs). The disease symptoms are diverse, owing to the fact that the patients are mosaics with varying degrees of tissue involvement. Greater than 90% of the mutations in Gs in MAS occur at the R201 position and are equally divided between R201H and R201C. The R201 residue is central in the intrinsic GTPase activity of Gs and the H and C mutations lead to loss of, or impairment of, the GTPase activity. The intrinsic GTPase activity is necessary to terminate the interaction between Gs and adenylate cyclase, and to terminate the cAMP-mediated signaling of the given GPCR pathway. Thus, these activating mutations lead to ligand-independent activation of GPCR pathways. The tissue phenotype is determined by the role of Gs in the function of a given cell, and excess Gs/cAMP signaling in that cell. For example, pituitary somatotrophs overproduce growth hormone in a growth hormone releasing hormone-independent fashion, and gigantism/acromegaly ensues. Skeletal stem cells in the bone marrow behave as if they are under constant parathyroid hormone stimulation and fail to differentiate into osteoblasts and osteocytes, and proliferate as immature osteogenic cells and lead to the marrow fibrosis of fibrous dysplasia of bone. The goal of this project is to identify molecules with stimulatory activity at gsp mutations that will not only allow for in-depth study of the underlying molecular and cellular pathophysiology, but also serve as compounds from which drugs to treat FD/MAS can be developed NIH Chemical Genomics Center [NCGC] NIH Molecular Libraries Probe Centers Network [MLPCN] MLPCN Grant: IRP-FT-DE-2011-01 Assay Submitter (PI): Michael Collins, NIDCR
# 1.#Seed 2000 cells/well in 6 ul DMEM 10% FBS, 1% Pen/Strep, 0.5 mg/ml G418 2.#Incubate 16-24 hr at 37C, 5% CO2, 95% humidity 3.#Aspirate leaving 1 ul residual volume 4.#Dispense 5 ul/well DPBS + 1 mM CaCl2, 0.5 mM MgCl2, 0.05% BSA, 0.005% Tween 20 5.#Aspirate leaving 2 ul residual volume 6.#Dispense 23 nl/well compounds in DMSO 7.#Dispense 1 ul/well 300 uM Ro-20174 in DMEM 10% FBS 8.#Incubate 30 min at 37C, 5% CO2, 95% humidity 9.#Dispense 1.5 ul/well HTRF reagent: cAMP-d2 in lysis buffer 10.#Dispense 1.5 ul/well HTRF reagent: anti-cAMP antibody-K in lysis buffer 11.#Incubate 30 min at room temperature 12.#Detect HTRF signal using EnVision plate reader
# Potency is the fitted concentration of half-maximal effect.
Structure (SMILES),Potency,activation (cAMP increase)
Cc1ccc(S(=O)(=O)/N=C2\C=C(NS(=O)(=O)c3ccc(C)cc3)C(=O)c3ccccc32)cc1,inactive,–
CCCCCC(=O)N1C[C@H](O)[C@@H](n2cc(COC(=O)c3ccccc3)nn2)C[C@@H]1c1ccc(C)cc1,inactive,–
C/[N+]([O-])=C\c1ccc([N+](=O)[O-])o1,28.2 µM (active),–
c1ccc2c(c1)nnn2-c1ccncc1,inactive,–
O=Cc1cn(CCOc2ccc(F)cc2)c2ccccc12,inactive,–
CC1CN(C(=O)c2cccc(NS(=O)(=O)c3ccc(Br)cc3)c2)CC(C)O1 (stereo unspecified),inactive,–
CN(C)C(CNC(=O)c1cccc(S(=O)(=O)N2CCc3ccccc3C2)c1)c1ccccc1 (stereo unspecified),inactive,–
CCCCCCN1C[C@@H](O)[C@H](n2cc(COC(=O)c3ccccc3)nn2)C[C@@H]1c1ccc(Cl)cc1,inactive,–
CCN(CC)C(=O)C1=C(C)N(Cc2ccc(C(C)(C)C)cc2)C(=O)C(CC(=O)NCc2cccc3ccccc23)C1 (stereo unspecified),inactive,–
CC1=C(C(=O)N2CCOCC2)CC(CC(=O)NCC2CCCCC2)C(=O)N1Cc1ccc(F)cc1 (stereo unspecified),inactive,–
COCOCCn1cc(CN2CCS(=O)(=O)N(Cc3ccc(-c4ccccc4)cc3)C(CC(C)C)C2=O)nn1 (stereo unspecified),inactive,–
CCOC(=O)C1CCN(C(=O)c2ccc3c(=O)n4nc(Nc5ccccc5CC)sc4nc3c2)CC1,inactive,–
CNC(=O)C1CN(C(=O)c2cccc(S(=O)(=O)N3CCc4ccccc43)c2)c2ccccc2O1 (stereo unspecified),inactive,–
COc1cc2c(cc1OC)C1C(=O)c3cc(OS(C)(=O)=O)c(OC)cc3C1N(C)C2=O (stereo unspecified),inactive,–
CCOc1ccc(-c2nnc3ccc(SC)nn23)cc1,inactive,–
C[C@H]1CN([C@@H](C)CO)C(=O)c2cc(-c3ccccc3F)cnc2O[C@H]1CN(C)C(=O)C1CCOCC1,inactive,–
CC(C)c1cc(C(=O)NC2CCCCCC2)c2ccccc2n1,inactive,–
CC1(C)CN(CCc2ccccc2)C(=O)[C@H]1CC(=O)Nc1ccc(Br)cc1,inactive,–
COc1ccc([C@H]2N[C@]3(CCCN(Cc4ccco4)C3=O)[C@H]3C(=O)N(C)C(=O)[C@@H]23)cc1,inactive,–
O=C(C[C@H]1C[C@H]2c3cc(NS(=O)(=O)c4ccc(F)cc4)ccc3O[C@H]2[C@H](CO)O1)NCc1cc(F)ccc1F,inactive,–
COc1ccccc1-c1n[nH]nc1C1=CC(=O)CC(C)(C)C1,inactive,–
C=CCn1c(SCC(=O)CC(=O)OCC)nc2cc(C(=O)N3CCC(C(N)=O)CC3)ccc2c1=O,–,4.18% [at 15.4 µM]
CCN(CC)C(=O)C1=C(C)N(Cc2ccc(F)cc2)C(=O)C(CC(=O)NCc2cccc3ccccc23)C1 (stereo unspecified),inactive,–
Cc1ccc(S(=O)(=O)N2C[C@]3(O)C[C@@H]4C(=O)N(c5ccccc5)C(=O)[C@@H]4C[C@]3(OC(=O)NC3CC3)C2)cc1,inactive,–
Cc1ccc(C=O)c([B-](F)(F)F)c1,inactive,–
CCN1CCN(CCNC(=O)c2ccc3c(c2)NC(=O)/C(=C\c2cccc(Cl)c2)S3)CC1,inactive,–

# Source: PubChem BioAssay AID624287 (National Center for Advancing Translational Sciences (NCATS), 2012)
